Screens: PubChem, National Center for Advancing Translational Sciences (NCATS)
KCNH2 WT inh = qHTS for Inhibitors of KCHN2 3.1: Wildtype qHTS; U2OS, BacMam KCNH2, thallium flux FluxOr; hits give low values; 340,000 tested, 0.37% active; activity change, % at 1.84 µM; Voltage-gated inwardly rectifying potassium channel KCNH2 (Homo sapiens), Q12809;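 active = maximum activity change below -70%; inconclusive = maximum activity change between -70% and -50%; inactive = maximum activity change above -50%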; note: % is set by controls: 0 for no effect and ±100 for the full control effect
Target sequence (Q12809 whole entry, looked up): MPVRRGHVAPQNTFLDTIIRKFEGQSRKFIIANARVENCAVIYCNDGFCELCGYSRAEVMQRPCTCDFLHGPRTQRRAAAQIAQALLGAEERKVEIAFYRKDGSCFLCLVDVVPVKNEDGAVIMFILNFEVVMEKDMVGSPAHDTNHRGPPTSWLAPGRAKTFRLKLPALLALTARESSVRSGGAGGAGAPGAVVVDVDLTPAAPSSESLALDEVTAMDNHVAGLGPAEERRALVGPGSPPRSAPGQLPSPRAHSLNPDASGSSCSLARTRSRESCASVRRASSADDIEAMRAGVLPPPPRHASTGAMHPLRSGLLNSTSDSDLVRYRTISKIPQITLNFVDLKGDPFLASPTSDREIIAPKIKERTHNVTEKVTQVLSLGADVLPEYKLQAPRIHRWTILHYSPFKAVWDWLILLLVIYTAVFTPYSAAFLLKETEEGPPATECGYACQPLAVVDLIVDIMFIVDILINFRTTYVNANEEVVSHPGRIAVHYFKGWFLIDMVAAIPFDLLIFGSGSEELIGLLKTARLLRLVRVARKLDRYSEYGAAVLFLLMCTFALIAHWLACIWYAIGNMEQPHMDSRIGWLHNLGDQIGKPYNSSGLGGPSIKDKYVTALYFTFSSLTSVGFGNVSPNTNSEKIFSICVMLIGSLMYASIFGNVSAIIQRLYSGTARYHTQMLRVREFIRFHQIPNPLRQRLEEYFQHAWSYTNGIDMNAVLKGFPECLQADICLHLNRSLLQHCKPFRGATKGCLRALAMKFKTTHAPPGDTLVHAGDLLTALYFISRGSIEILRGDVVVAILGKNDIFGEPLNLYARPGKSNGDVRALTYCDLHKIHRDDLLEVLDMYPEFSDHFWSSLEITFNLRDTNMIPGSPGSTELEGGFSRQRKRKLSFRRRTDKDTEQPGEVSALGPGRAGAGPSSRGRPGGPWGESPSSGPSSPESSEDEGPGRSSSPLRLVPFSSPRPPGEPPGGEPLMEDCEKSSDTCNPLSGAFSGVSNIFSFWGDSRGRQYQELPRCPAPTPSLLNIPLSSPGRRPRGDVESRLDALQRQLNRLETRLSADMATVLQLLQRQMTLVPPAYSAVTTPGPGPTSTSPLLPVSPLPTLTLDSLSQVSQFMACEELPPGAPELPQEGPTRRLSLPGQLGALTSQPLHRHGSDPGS
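U2OS cells were transduced with wild-type KCNH2 virus (2.03 x 10^8 / mL) for 4 h at room temperature, then cultured overnight at 37 C. Thallium flux was read with FluxOr dye. Rate constants were normalized to DMSO controls.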
gsp agonist = qHTS for Agonist of gsp, the Etiologic Mutation Responsible for Fibrous Dysplasia/McCune-Albright Syndrome: qHTS; gsp mutant cells, cAMP HTRF, 30 min; Potency, µM (series often up to 76.9 µM), for the others: at the highest dose activation (cAMP increase), most hits filed as activators; 340,000 tested, 0.13% active; active = well fitted activation curve with a large enough effect; inconclusive = small, poorly fitted or top-dose-only effect, or another doubt; inactive = no such curve, though single readings can be large or run the other way; cell line not stated here;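 note: phosphodiesterase inhibitor Ro 20-1724 added with compounds to block cAMP breakdown; potency is the fitted concentration of half-maximal effect; nearly all actives have a fitted effect of over 60% in size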
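Cells in DMEM/10% FBS with G418 were pretreated with compounds in DMSO plus […] (300 uM stock) for 30 min at 37C. cAMP was measured by HTRF (cAMP-d2 plus anti-cAMP antibody-K) after 30 min at room temperature.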
Glioma ERSR ind = qHTS for Inducers of the Endoplasmic Reticulum Stress Response (ERSR) in Human Glioma: qHTS; 420,000 tested, 0.02% active; Potency, µM, for inactives: at the top dose activation, hits mostly activators; U87-MG GRP78 promoter luciferase reporter, 16 h; active = well fitted activation curve with a large enough effect; inconclusive = small, poorly fitted or top-dose-only effect; inactive = no such curve, though single readings can be large or run the other way; note: potency is the fitted concentration of half-maximal effect; series mostly up to about 76 µM; % of control where 0% means no effect; nearly all actives have a fitted effect of over 35% in size
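Stably transfected U87-MG human glioma cells carrying a GRP78-based luminescent sensor were seeded at 1000 cells/well, pin-dosed with compounds and incubated 16 h. Luciferase reagent was then added, and end-point luminescence was read after 10 min at room temperature.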
KCNH2 3.1 inh = qHTS for Inhibitors of KCHN2 3.1: Mutant qHTS; 340,000 tested, 0.95% active; activity change, % (tested at about 1.8 µM); U2OS KCNH2 3.1, thallium flux FluxOr; hits give low values;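 active = maximum activity change below -70%; inconclusive = maximum activity change from -70% to -50%; inactive = maximum activity change above -50%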;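 note: thallium influx rate constant from kinetic fluorescence after stimulation buffer; % is set by controls: 0 for no effect and ±100 for the full control effect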
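Thallium flux via FluxOr fluorescence (Red40 quencher, 45 min loading) in U2OS cells virally expressing the KCNH2 3.1 isoform (1.77 x 10^8 /mL virus, overnight at 37 C). Rate constants from 2-min kinetic reads post-stimulation, normalised to positive and negative controls.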
gsp antagonist = qHTS for Antagonists of gsp, the Etiologic Mutation Responsible for Fibrous Dysplasia/McCune-Albright Syndrome: qHTS; gsp-mutant cells, cAMP HTRF, 30 min; Potency, µM (highest dose often 76.9 µM), for the others: at the top dose activity change, negative = inhibition, most hits filed as inhibitors; 340,000 tested, 0.4% active; AID 624288, 2012; calls by dose curve; cell line not stated here;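 note: intracellular cAMP measured with PDE inhibitor Ro 20-1724 present during compound exposure; potency is the fitted concentration of half-maximal effect; % is set by controls: 0 for no effect and ±100 for the full control effect; nearly all actives have a fitted effect of over 65% in size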
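HTRF cAMP measurement after 30 min RT detection following 30 min, 37C compound treatment alongside […] (added as 300 uM solution) in G418-selected cells seeded at 2000/well and grown 16–24 h.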
Akt phos inh = HTS Assay for Inhibitors of Akt Phophorylation: Primary Screen. activity change, % for hits at 50 µM. Neuro2A IGF-stimulated pAkt S473 HTRF, 20 min; hits give low values. 360,000 tested, 0.32% active. AID 651550, 2012; in the data active = activity change below about -80%; inconclusive = mostly about -51% to -80%; note: % is set by controls: 0 for no effect and ±100 for the full control effect
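Single-point screen (50 µM final compound) in Neuro2A cells stimulated 20 min with 6 nM IGF at 37 deg C. After lysis, Ser473-phosphorylated Akt read by HTRF (ex 330 nm, em 615/665 nm) as the 665/615 ratio.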
Active calls of the source: *; i = inactive; ? = inconclusive; · = no result given; [ ] = another dose, or the depositor's remark. A selection: hits, their analogues and other compounds. The true share with any hit is near 1.6%.

SMILES	KCNH2 WT inh	gsp agonist	Glioma ERSR ind	KCNH2 3.1 inh	gsp antagonist	Akt phos inh
C[C@@H]1[C@H](O)[C@@H](C)C=CC=CCCC=CC=CC=CC=C[C@H](O[C@H]2O[C@@H](C)[C@H](O)[C@@H](N)[C@@H]2O)CC2O[C@](O)(C[C@@H](O)[C@H](O)CC[C@@H](O)C[C@@H](O)C[C@@H](O)CC(=O)O[C@H]1C)C[C@H](O)[C@H]2C(=O)O	·	·	-4%	·	·	·
Clc1ccccc1CN1CCN(c2cccc3[nH]ccc23)CC1	5	-29%	0%	18	2%	i
C[C@@H]1O[C@@H](O[C@H]2CC[C@@H](O[C@H]3[C@H](O)C[C@H](c4ccc5c(c4O)C(=O)C4=C(C5=O)[C@@]5(O)C(=O)C[C@](C)(O[C@H]6CC[C@H](O[C@H]7C=CC(=O)[C@H](C)O7)[C@H](C)O6)C[C@@]5(O)C=C4)O[C@@H]3C)O[C@H]2C)C=CC1=O	·	·	-12%	·	·	·
COc1ccc2c(c1)CC1(CN2C)C(=O)NC(=O)N(CCc2ccccc2)C1=O (stereo unspecified)	1	-36%	4%	-95*	-31%	i
Cn1c(O)c(Cc2ccc(OCc3ccccc3)cc2)c(=O)n(C)c1=O	4	-7%	-1%	19	7.1µM*	i
O=c1[nH]c(=O)n(-c2cccc(Cl)c2)c(O)c1C=NCCCN1CCOCC1	12	-1%	3%	29	4%	i
CC[C@H](O)C(C[C@H](C)N(C)C)(c1ccccc1)c1ccccc1	·	·	-5%	·	·	·
CCOC(=O)[C@]12Cc3cc(OC)ccc3[C@H]1N(Cc1ccccc1)C(=O)c1ccccc12	-4	3%	-6%	8	?	i
Cc1c(N)nc([C@@H](CC(N)=O)NC[C@H](N)C(N)=O)nc1C(=O)N[C@H](C(=O)N[C@H](C)[C@H](O)[C@H](C)C(=O)N[C@@H](C(=O)NCCc1nc(-c2nc(C(=O)NCCC[S+](C)C)cs2)cs1)[C@H](C)O)[C@H](O[C@@H]1O[C@@H](CO)[C@@H](O)[C@H](O)[C@@H]1O[C@H]1O[C@H](CO)[C@H](O)[C@H](OC(N)=O)[C@@H]1O)c1cnc[nH]1	·	·	-2%	·	·	·
COC(=O)C1=C(c2ccc(C(C)=O)cc2)C[C@@H]2CC[C@H]1N2C(=O)N1CCC(O)(c2ccc(Cl)cc2)CC1	-115*	-3%	-5%	-88*	-12%	i
CN1C(=O)C(=Cc2ccc(N3CCCCCC3)cc2)C(=O)N(C)C1=O	-9	-2%[15.4 µM]	1%	13	35µM*	i
COc1ccc(C(=O)CSc2nnc(CNC(=O)c3ccc(S(=O)(=O)N(C)C)cc3)o2)cc1	0	?	-2%	-3	-4%	i
Cc1ccc(-n2c(O)c(C=NCCN3CCOCC3)c(=O)[nH]c2=O)cc1	-2	3%	-5%	-1	0%	-128%*
COc1ccc(CN2CCCC(C(=O)c3ccc(Cl)cc3)C2)c(O)c1 (stereo unspecified)	-31	?	-2%	-72*	-4%	i
Cc1ccsc1C(=O)C1CCCN(Cc2ccc(-n3cccn3)cc2)C1 (stereo unspecified)	39	-3%	-5%	-72*	-4%	i
CCC(=O)OC1[C@@H](N2CCCCC2)C[C@H]2[C@@H]3CC[C@H]4C[C@H](OC(C)=O)[C@@H](N5CCCCC5)C[C@]4(C)[C@H]3CC[C@]12C (stereo partly specified)	·	·	14%	·	·	·
O=C(c1ccc(Cl)cc1)C1CCCN(Cc2cccc3cccnc23)C1 (stereo unspecified)	-71*	2%	-5%	-99*	6%	i
N#CC(C#N)=NNc1ccc(-n2ccc(C(F)(F)F)n2)cc1	-5	?	1%	0	32µM*	i
COc1cc(=O)n2c(c1C(=O)N(C)Cc1nonc1C)CCN(C(=O)C1C(C)(C)C1(C)C)CC2	·	·	-3%	·	·	·
O=C(c1cc(F)ccc1F)C1CCCN(CCCc2ccccc2)C1 (stereo unspecified)	4	-8%[15.4 µM]	-4%	-101*	-11%	i
CCC(N)CCc1c[nH]c2ccccc12 (stereo unspecified)	·	·	-2%	·	·	·
CCOC(=O)[C@]12Cc3cc(C)ccc3[C@H]1N(Cc1ccccc1)C(=O)c1ccccc12	-3	·	-4%	-72*	?	i
O=C(CCCN1CCC2(CC1)C(=O)NCN2c1ccccc1)c1ccc(F)cc1	-38	·	?	-81*	5%	i
O=C1NC(=O)N(Cc2ccc(F)cc2)C(=O)/C1=C\c1ccc(N2CCCC2)cc1	-9	-6%[15.4 µM]	0%	-3	3%	i
C[N+]1(CCF)[C@@H]2CC[C@@H]1CC(OC(=O)C(O)(c1ccccc1)c1ccccc1)C2 (stereo partly specified)	·	·	-3%	·	·	·
SMILES	KCNH2 WT inh	gsp agonist	Glioma ERSR ind	KCNH2 3.1 inh	gsp antagonist	Akt phos inh
CCCCCCN1CCN(c2ccccc2Cl)CC1	-5	0%	-4%	-79*	3%	i
C=CCC1(O)CCC2C3CCC4=CC(=O)CCC4=C3C=CC21C (stereo unspecified)	·	·	-4%	·	·	·
O=C1NC(=O)N(Cc2ccccc2)C(=O)/C1=C/C=C/c1ccco1	5	19%	-16%	9	50µM*	i
CCN1/C(=C\C=C\C2=[N+](CC)c3ccccc3C2(C)C)C(C)(C)c2ccccc21	-208*	31%[15.4 µM]	-14%	?	-8%	i
C=CCn1c(O)c(C(C)=NCCN2CCN(C(=S)NC)CC2)c(=O)[nH]c1=O	-99*	-1%[15.4 µM]	-3%	-10	13%	i
C=CCC1=C(C)C(OC(=O)C2C(C=C(C)C)C2(C)C)CC1=O (stereo unspecified)	·	·	-3%	·	·	·
CCCCCc1cc(O)c2c(c1)OC(C)(C)c1ccc(C)cc1-2	·	·	-11%	·	·	·
Cc1cc(C)n(-c2ccc(NN=C(C#N)C#N)cc2)n1	11	-1%	-1%	4	?	i
CO/C=C(/C(=O)OC)c1ccccc1Oc1cc(Oc2ccccc2C#N)ncn1	·	·	-3%	·	·	·
C[C@H]1[C@@H]2Cc3ccc(O)cc3[C@]1(C)CCN2CCc1ccccc1	·	·	-4%	·	·	·
